Measurements published in article PMC5540273 (PLoS ONE, 2017).

Columns and labels:
Conditions in all cases: concentration: 1 μM, replicates: in singlicate; n = 1
CDKL3 = tested on: CDKL3
CDKL5 = tested on: CDKL5
CHEK1 = tested on: CHEK1
CHEK2 = tested on: CHEK2
CIT = tested on: CIT
CLK1 = tested on: CLK1
CLK2 = tested on: CLK2
CLK3 = tested on: CLK3
CLK4 = tested on: CLK4
CSF1R-autoinhibited = tested on: CSF1R-autoinhibited
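Further: KINOMEscan kinase panel screen.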

Row | Structure (SMILES) | %Inh (CDKL3) [%] | %Inh (CDKL5) [%] | %Inh (CHEK1) [%] | %Inh (CHEK2) [%] | %Inh (CIT) [%] | %Inh (CLK1) [%] | %Inh (CLK2) [%] | %Inh (CLK3) [%] | %Inh (CLK4) [%] | %Inh (CSF1R-autoinhibited) [%]
1 | CCC(=O)c1c(-c2ccccc2)c2cc(Cl)ccc2c(=O)n1Cc1cc(S(C)(=O)=O)n(CCC(C)(C)O)n1 | 17 | 40 | 13 | 19 | 2 | 0 | 1 | 9 | 2 | 6
2 | Cc1cccc(-c2nc(Nc3ccc4c(cnn4C)c3)c3ccccc3n2)n1 [GW876731] | 12 | 0 | 0 | 0 | 12 | 0 | 10 | 0 | 0 | 0
3 | FC(F)(F)c1ccc(-c2ncn(CCCN3CCOCC3)c2-c2ccncc2)cc1 [SB-217780] | 0 | 16 | 0 | 33 | 0 | 12 | 0 | 0 | 0 | 0
4 | Cc1nc(N(C)[C@H]2CN(C(=O)CC#N)CC[C@H]2C)c2cc[nH]c2n1 | 0 | 6 | 48 | 0 | 0 | 13 | 15 | 0 | 0 | 0
5 | COc1cc(Nc2nccc(N3CCC(NC(=O)C4COc5ccccc5O4)C3)n2)cc(OC)c1OC (stereo not shown) [GSK1379761] | 0 | 0 | 0 | 29 | 33 | 3 | 0 | 0 | 0 | 58
6 | Nc1n[nH]c2ncc(-c3ccccc3)cc12 [SB-517081] | 0 | 0 | 12 | 0 | 29 | 21 | 0 | 0 | 66 | 0
7 | COc1cc2ncn(-c3cc(OCc4ccc(S(C)(=O)=O)cc4)c(C(N)=O)s3)c2cc1OC [GW869979] | 0 | 15 | 18 | 0 | 29 | 17 | 1 | 0 | 0 | 5
8 | OCCCNc1nccc(-c2c(-c3cccc(C(F)(F)F)c3)nn3cc(C(F)(F)F)ccc23)n1 [GW630813] | 0 | 11 | 0 | 1 | 0 | 9 | 0 | 0 | 16 | 32
9 | COc1cc(OC)cc(-c2cc3cnc(N)nc3nc2NC(=O)NC(C)(C)C)c1 | 2 | 0 | 0 | 10 | 0 | 30 | 0 | 0 | 7 | 0
10 | COc1cc2ncn(-c3cc(OCc4ccncc4)c(C(N)=O)s3)c2cc1OC [GSK336313] | 0 | 2 | 0 | 0 | 10 | 42 | 5 | 0 | 0 | 0
11 | COc1ccc(-n2cnc3c(N)ncnc32)cc1 [SKF-97236] | 0 | 0 | 2 | 0 | 19 | 48 | 48 | 0 | 47 | 0
12 | COC(=O)c1c(-c2ccccc2)c2cc(Br)ccc2c(=O)n1Cc1ccc(S(C)(=O)=O)cc1 | 22 | 26 | 0 | 23 | 23 | 0 | 14 | 0 | 13 | 7
13 | O=C(Nc1n[nH]c2nc(-c3ccccc3)c(Br)cc12)C1CC1 [SB-708998] | 0 | 0 | 15 | 0 | 19 | 17 | 0 | 0 | 21 | 0
14 | O=C1NC(=O)C(c2ccccc2)=C1Nc1cccc(O)c1 [SB-390534] | 0 | 0 | 0 | 16 | 0 | 40 | 21 | 19 | 10 | 0
15 | Cc1nnc(-c2ccc(C)c(-c3ccc(C(=O)O)cc3)c2)o1 [GW608005] | 0 | 0 | 5 | 0 | 32 | 10 | 0 | 0 | 0 | 0
16 | Cc1ccc(-c2ccc3c(ccc4sc5c(c43)NC[C@@H](C)N=C5N(C)C)n2)cn1 | 0 | 0 | 0 | 1 | 0 | 0 | 0 | 0 | 0 | 14
17 | CCCC(=O)Nc1n[nH]c2ncc(-c3cccc4ccccc34)cc12 [SB-642057] | 0 | 3 | 0 | 0 | 1 | 30 | 0 | 0 | 8 | 0

Row | Structure (SMILES) | %Inh (CDKL3) [%] | %Inh (CDKL5) [%] | %Inh (CHEK1) [%] | %Inh (CHEK2) [%] | %Inh (CIT) [%] | %Inh (CLK1) [%] | %Inh (CLK2) [%] | %Inh (CLK3) [%] | %Inh (CLK4) [%] | %Inh (CSF1R-autoinhibited) [%]
18 | Cc1nn2c(=O)cc(N3CCOCC3)nc2n1Cc1cccc(Cl)c1Cl [GSK2342769] | 0 | 8 | 26 | 0 | 10 | 20 | 1 | 16 | 22 | 0
19 | COc1cc(Nc2nccc(N3CCC(NC(=O)C(C)c4ccc(Cl)cc4)C3)n2)cc(OC)c1OC (stereo not shown) [GSK1379757] | 0 | 0 | 0 | 8 | 9 | 22 | 0 | 43 | 18 | 0
20 | CCC(=O)c1c(-c2ccccc2)c2cc(Cl)ccc2c(=O)n1Cc1cc(S(C)(=O)=O)n(CC(N)=O)n1 | 16 | 0 | 0 | 0 | 11 | 0 | 7 | 0 | 63 | 0
21 | CCc1ccc(-c2ccc3c(c2)-c2nn(C)cc2S(=O)(=O)N3C)cc1 | 0 | 0 | 0 | 0 | 0 | 0 | 13 | 0 | 0 | 2
22 | COC(=O)c1c(-c2ccccc2)c2cc(Br)ccc2c(=O)n1Cc1ccc(NC(=O)CCC(=O)O)cc1 | 12 | 6 | 0 | 25 | 33 | 0 | 0 | 0 | 17 | 0
23 | CCC(=O)c1c(-c2ccccc2)c2cc(Cl)ccc2c(=O)n1Cc1cc(S(C)(=O)=O)n(CC(F)F)n1 | 2 | 8 | 13 | 0 | 0 | 8 | 0 | 0 | 0 | 0
24 | CCS(=O)(=O)c1ccc(OC)c(Nc2ncc(-c3ccc(F)cc3)o2)c1.Cl [GW591947] | 59 | 0 | 0 | 0 | 21 | 25 | 40 | 79 | 23 | 0
25 | Nc1ncnc2c1ncn2-c1ccc(Cl)cc1 [AH2635] | 0 | 0 | 0 | 0 | 26 | 28 | 19 | 0 | 3 | 0
26 | O=C(Nc1n[nH]c2nc(-c3ccccc3)c(Cl)cc12)C1CC1 [SB-734909] | 2 | 0 | 0 | 22 | 0 | 0 | 0 | 15 | 0 | 0
27 | CCCNC(=O)Nc1ccc(Oc2ncnc3ccn(C)c23)cc1 | 18 | 7 | 0 | 0 | 1 | 0 | 0 | 0 | 4 | 7
28 | Nc1ncnc2c1ncn2-c1cccc2ccccc12 [SKF-97184] | 26 | 3 | 0 | 17 | 35 | 0 | 3 | 6 | 0 | 33
29 | COc1cc2nccc(Nc3cccc(Oc4ccccc4)c3)c2cc1OC.Cl [GW284543] | 0 | 0 | 0 | 0 | 0 | 21 | 0 | 0 | 0 | 32
30 | Nc1n[nH]c2nnc(-c3ccccc3)c(-c3ccccc3)c12 [GW554060] | 0 | 0 | 24 | 0 | 26 | 23 | 65 | 0 | 12 | 34
31 | Cc1ccccc1COc1cc(-n2cnc3cc(Cl)ccc32)sc1C(N)=O [GW813349] | 23 | 2 | 0 | 0 | 21 | 18 | 3 | 0 | 6 | 0
32 | O=C(Nc1n[nH]c2cc(-c3ccccc3F)ccc12)C1CC1 [SB-733371] | 14 | 0 | 0 | 13 | 7 | 2 | 0 | 14 | 0 | 0
33 | CCn1c(-c2nonc2N)nc2ccccc21 [SB-693162/GW549034] | 3 | 25 | 0 | 0 | 31 | 0 | 0 | 0 | 0 | 8
34 | CN(C)c1cc(-c2ccc3c(N)n[nH]c3c2)nc(N)n1 [GSK2219329] | 0 | 0 | 0 | 0 | 23 | 45 | 12 | 0 | 51 | 0
